We go through 38 compounds from PubChem BioAssay (NCI).

Structures are written as SMILES. This is part of a sample that, as a whole, favours compounds with a hit. Of some 83,000 tested, about 20% had one in any assay.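 Single-concentration screen, 48 h exposure, 96-well plates. Endpoint: percent growth. Below 10 = active.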 Calls of active or inactive are those of the source.

The test system of the test is SF-268 CNS. Briefly: NCI-60 one-dose screen, 48 h (100 = growth as untreated, 0 = no growth, -100 = all killed). Conditions: 10 µM unless noted.
For `O=C1NC(=O)c2c1c1c3cc(Br)ccc3[nH]c1c1oc3ccc(F)cc3c21`, the growth is -22.6% (active).
Turning to `C#CCOc1ccc(/C=N/Nc2nc(-c3ccc(F)cc3)cs2)cc1OC`, the growth is 84.8% (inactive).
The result for `O=C1NC(=O)/C(=C/c2ccccc2OCc2cc3ccccc3nc2Cl)S1` reads 58.7% (inactive).
As to `Cc1ccc(NCC(=O)Cn2cc(COc3ccc(C=Nc4cnc5ccccc5c4)cc3)nn2)cc1`, the growth is 123% (inactive).
Turning to `C/C(=N\N=C1/C(=O)Nc2ccccc21)c1ccc2c(c1)Nc1ccccc1S2`, the growth is 55.3% (inactive).
The figure for `C/C(=N\N=C1/C(=O)Nc2ccc(Cl)cc21)c1ccc2c(c1)Nc1ccccc1S2` is 35.7% (inactive).
In the case of `CCN(CC)c1ccnc(CNCCSC(c2ccccc2)(c2ccccc2)c2ccc(C)cc2)c1`, the growth is -55.8% (active).
The figure for `Cc1cc2c(cc1Cl)C(=O)/C(=C/c1ccccc1)O2` is 64% (inactive); for `COc1ccc(C(=O)/C=C/c2ccc(OCc3ccc(F)cc3)c(OC)c2)cc1OC` it is 24.3% (inactive).
In the case of `COc1cc(OC)c2c3nc4cc(C)c(C)cc4nc3n(CCN(C)C)c2c1`, the growth was 86.2% (inactive).
Regarding `N=C1N=C(SCc2nc3ccccc3[nH]2)NC(=O)/C1=C/c1ccc(Cl)cc1`, the growth is 112% (inactive).
The figure for `COc1ccc(C2CC(c3ccc(S(=O)(=O)NCCNc4nc(Nc5ccc(F)cc5)nc(N(C)C)n4)cc3)=Nc3c(N)nc(N)nc3N2)cc1` (stereo not drawn) is 73.8% (inactive); for `O=C(Cn1nc(-c2ccccc2)ccc1=O)N/N=C/c1ccc(N2CCOCC2)cc1` it is 98.2% (inactive); for `CC1(C)CC[C@]2(C(=O)O)CC[C@]3(C)C(=CCC4[C@@]5(C)C[C@@H](O)[C@@H]6OC(c7cccc(Br)c7)OC[C@@]6(C)C5CC[C@]43C)C2C1` (stereo partly drawn) it is 47.5% (inactive).
The result for `COc1ccc(C(=O)/C=C/c2ccc(OCc3ccccc3)c(OC)c2)cc1OC` reads 32.6% (inactive); that for `O=C(N=Nc1c(O)[nH]c2ccc([N+](=O)[O-])cc12)c1ccc2nc(-c3ccccc3)[nH]c2c1`, 53.3% (inactive); that for `C/C(=N\N=C\c1cc([N+](=O)[O-])ccc1Cl)c1ccc2c(c1)Nc1ccccc1S2`, 80.4% (inactive).
For `C=C1CCC2C3(C)COC(c4ccc(F)cc4)OC3CCC2(C)C1C/C=C1/C(=O)OCC1O` (stereo not drawn), the growth is 39.7% (inactive).
`CCCSc1nc(NCCc2c[nH]c3ccccc23)c(C#N)c(-c2ccc(OC)cc2)n1`: the growth is 57.4% (inactive).
The figure for `N/C(=N\c1nc2ccccc2s1)NC(=O)Nc1ccccc1Br` is 1.62% (active); for `O=C(Cn1c2c(sc1=O)[C@H]1[C@@H](O)[C@@H](O)[C@H](O)[C@@H]1CS2)N1CCOCC1` it is 97.7% (inactive).
For the compound `COC(=O)/C=C/c1cccc2c1C(=O)NC(C)(c1cc3ccccc3oc1=O)N2` (stereo not drawn), the growth is 82.3% (inactive).
The result for `Brc1ccc(-c2n(Cc3ccc4ccccc4c3)c(-c3ccccc3)c(-c3ccccc3)[n+]2Cc2ccc3ccccc3c2)cc1` reads -72.1% (active); that for `COc1ccc(NC(=O)Cn2c3c(sc2=O)[C@H]2[C@@H](O)[C@@H](O)[C@H](O)[C@@H]2CS3)cc1`, 102% (inactive); that for `Cc1cc2nc3c4ccccc4n(CCCN(C)C)c3nc2cc1C`, -38.6% (active).
The figure for `O=S(=O)(Nc1cccc(-n2cnc3cc(-c4ccc(O)cc4)ccc32)c1)C1CC1` is 31.9% (inactive).
The figure for `CN(C)c1ccnc(CNCCSC2(c3ccc(C(F)(F)F)cc3)c3ccccc3C=Cc3ccccc32)c1` is 7.1% (active).
As to `CN(C)c1nc(NCCNS(=O)(=O)c2ccc(C3=Nc4c(N)nc(N)nc4NC(c4ccc(C(F)(F)F)cc4)C3)cc2)nc(Nc2ccc(F)cc2)n1` (stereo not drawn), the growth is 28% (inactive).
Turning to `O=C(NN1C(=O)/C(=C/C=C/c2ccc([N+](=O)[O-])o2)SC1=S)c1ccc(Cl)cc1`, the growth was -86.4% (active).
The result for `COCOc1ccc2c(=O)c(C)c(C(=O)N[C@@H](Cc3ccccc3)C(O)C(=O)NCCc3ccc(OC)cc3)oc2c1` (stereo partly drawn) reads 120% (inactive); that for `C#CCOc1cc(N(CC)CC)ccc1C(C(=O)NC(C)(C)C)N(C(=O)C1CCc2cc(F)ccc2O1)c1ccc(Br)cc1` (stereo not drawn), 92.8% (inactive).
The figure for `Cc1cc2nc3c4ccccc4n(CC4=NCCN4)c3nc2cc1C` is 40.7% (inactive).
For the compound `Cn1cc(-c2nc(N)nnc2-c2c[nH]c3ccc(F)cc23)c2cccnc21`, the growth was 34% (inactive).
As for `COc1ccc(N2N=C(c3ccc4c(c3)OCO4)CC2c2cccc(NC(=O)CCNS(=O)(=O)c3ccc(Cl)cc3)c2)cc1` (stereo not drawn), the growth is 32.8% (inactive).
As for `Cc1nc(Nc2ccccn2)sc1C(=O)CC(SCC(=O)Nc1ccc(Cl)cc1)c1ccccc1F` (stereo not drawn), the growth is 22.4% (inactive).
As to `Cc1cccc(-c2nc(Nc3ccc(C)c(S(N)(=O)=O)c3)c3ccccc3n2)c1`, the growth was 50.9% (inactive).
Regarding `CN(C)CCn1c2ccccc2c2nc3cc(C(F)(F)F)ccc3nc21`, the growth was 52.4% (inactive).
The figure for `S=C(Nc1ccccc1)Nc1ccc(OCc2nc3ccccc3[nH]2)cc1` is 24.1% (inactive).
